Only some compounds are listed: those with a hit (about 28% of all), similar ones and a draw of the others.
CYP2C19 act: cytochrome P450 2C19 (human) activation. recombinant CYP2C19, luciferin-H EGE luminescence; hits give high values; 0 = fully inhibited enzyme, 1 = untreated enzyme. activation factor at 5 µM. 96,000 tested, under 10 active;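 active means activation factor of at least 2 at 5 µM in the primary screen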;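 further: 0 = wells with 2.5 mM tranylcypromine and 1 = vehicle-only wells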
CYP2C9 act: activators of human CYP2C9 | P11712 | recombinant CYP2C9, luciferin-H conversion, luminescence; hits give high values; factor 1 = untreated enzyme, 0 = blocked | activation factor at 5 µM | hit rate 1.4% among 96,000 | AID 1024;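 active means activation factor of 2 or more for CYP2C9 at a 5 µM dose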;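 further: 0 = sulfaphenazole-blocked wells and 1 = vehicle-only wells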
Target sequence (P11712 whole entry, looked up): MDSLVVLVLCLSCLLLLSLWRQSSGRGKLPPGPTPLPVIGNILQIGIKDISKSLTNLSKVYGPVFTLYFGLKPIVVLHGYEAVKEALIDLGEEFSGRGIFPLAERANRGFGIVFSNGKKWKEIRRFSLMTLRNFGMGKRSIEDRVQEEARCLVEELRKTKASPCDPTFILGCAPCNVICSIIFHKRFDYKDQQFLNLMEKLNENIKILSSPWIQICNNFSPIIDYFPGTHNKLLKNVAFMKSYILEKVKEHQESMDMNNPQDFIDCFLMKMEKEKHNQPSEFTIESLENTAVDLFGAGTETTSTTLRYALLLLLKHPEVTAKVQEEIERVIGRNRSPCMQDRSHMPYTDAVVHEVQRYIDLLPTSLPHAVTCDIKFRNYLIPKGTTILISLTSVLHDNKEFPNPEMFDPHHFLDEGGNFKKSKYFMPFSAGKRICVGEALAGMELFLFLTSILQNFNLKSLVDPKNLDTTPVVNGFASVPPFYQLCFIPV
CYP2C9 inh: human CYP2C9 inhibition | inhibition, % at 5 µM | CYP2C9 Supersomes, luciferin-H conversion, luminescence | hit rate 20% among 96,000 | P11712;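 active means blocking of liver enzyme CYP2C9 beyond about 50% at 5 µM, limit read from the data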
Mac1 fbg enh: CD11b/CD18-fibrinogen binding enhancement; K562 CD11b/CD18 adhesion to fibrinogen, ATPlite luminescence; activation, % at 10 µM; P05107+P11215; hit rate 0.07% among 93,000;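 active means 10 µM primary screen giving 50% or more activity, confirmed by 40% or more on retest at that dose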
Mac1 fbg inh: blocks human CD11b/CD18 adhesion to fibrinogen; P05107+P11215; K562 CD11b/CD18 adhesion to fibrinogen, ATPlite luminescence; Mn2+ added to activate the integrin; inhibition, % at 10 µM; hit rate 0.54% among 93,000;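 active means primary inhibition of 50% or more at 10 µM, then 40% or more on retest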
CYP2C19 inh: human CYP2C19 inhibition. AID 778. inhibition, % at 5 µM. hit rate 21% among 96,000. P33261. CYP2C19 Supersomes, luciferin-H EGE luminescence, 30 min;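 active means CYP2C19 inhibition above a set limit at 5 µM in the primary screen, cut at about 50% in these data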;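 further: plate controls were negative control wells for no effect and 2.5 mM tranylcypromine positive control for full effect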
* hit, by the source's call; nt = no result shown.

SMILES	CYP2C19 act	CYP2C9 act	CYP2C9 inh	Mac1 fbg enh	Mac1 fbg inh	CYP2C19 inh
CCC(C)NC(=O)NC(=O)N(C1CCCCC1)S(C)(=O)=O (stereo not drawn)	1	0.9	11	nt	nt	3
CCCCNC(=O)c1onc(CCl)c1C(=O)OC	0.8	1.1	-8	-1	13	15
Cc1cc(C)n2nc(S(=O)(=O)NC3CCCCC3)nc2n1	0.8	1	-5	1	-5	24
CCCCOc1ccc(-c2cc(C(=O)NNC(=S)NCC)c3ccccc3n2)cc1	0.8	0.8	22	1	0	20
CC(=O)N1N=C(c2ccco2)CC1c1ccc(Br)cc1 (stereo not drawn)	nt	nt	nt	-1	-2	nt
CC(=O)Nc1ccc(S(=O)(=O)NNC(=O)COc2cccc3ccccc23)cc1	nt	nt	nt	5	1	nt
Cc1cccc(NC(=O)Cn2cnc3ccccc3c2=O)c1C	0.9	0.9	10	-10	-8	8
Cc1nn(Cc2ccc(Cl)cc2)c(C)c1NC(=O)C1CC=CCC1C(=O)O (stereo not drawn)	0.6	1.1	-12	-1	9	39
CCCn1nnc(NC(=O)COc2ccc(C3CCCCC3)cc2)n1	0.4	0.1	89*	-11	51	62*
COC(=O)C1=C(N)Oc2cc(C)n(CCCn3ccnc3)c(=O)c2C1c1ccc(Cl)cc1 (stereo not drawn)	0	0	97*	-2	-10	99*
CC(=O)N1CCc2cc(S(=O)(=O)Nc3cccc(C(F)(F)F)c3)ccc21	0	0.3	71*	-6	40	95*
O=C(OCCN(C1=NS(=O)(=O)c2ccccc21)c1ccc(Cl)cc1)c1ccco1	0.1	0.2	85*	-3	0	86*
COc1ccc(C(=O)NC(C)c2nnc(SCC(=O)Nc3nc(C)cs3)n2C)cc1 (stereo not drawn)	0.9	0.9	12	-2	-6	11
O=C(c1cc(C2CC2)on1)N1CCN(c2ccc(F)cc2)CC1	0.2	0.8	16	2	-12	83*
O=C(CSc1nccn1Cc1ccccc1)NCc1ccccc1	0.1	0.4	56*	-5	-9	89*
CCOC(=O)c1c(C)oc2ccc(NS(=O)(=O)c3cccs3)cc12	0.4	0.2	79*	-5	-3	64*
CCCn1c(SCC(=O)Nc2ccccc2Oc2ccccc2)n[nH]c1=O	0.2	0.3	74*	8	-53	81*
Cc1ccc(C)c(C(=O)CC2(O)C(=O)N(C)c3ccccc32)c1 (stereo not drawn)	0.8	1	-4	-1	-4	24
COC(=O)c1cc(C(=O)OC)cc(N2C(=O)CN=C2Nc2nc(C)cc(C)n2)c1	1	1	-1	-7	4	1
O=C(CN(Cc1cccs1)C(=O)CN1C(=O)COc2ccccc21)NCc1ccco1	0.9	0.9	13	3	-18	12
Cc1ccc(S(=O)(=O)NC(=O)COc2ccccc2C(N)=O)cc1	0.9	0.5	49	-6	4	14
CC(C)(C)C(=O)Nc1nc(C2CCCN2S(=O)(=O)c2ccc(Cl)cc2)cs1 (stereo not drawn)	0	0	100*	-2	3	100*
CC(c1ccccc1)C1CC(=O)N(C2CCCCC2)C1=O (stereo not drawn)	0.7	0.9	10	-4	-31	25
CC(=O)C1=NOC(CNC(=O)c2c(-c3ccccc3Cl)noc2C)C1 (stereo not drawn)	0.9	0.9	7	nt	nt	10
O=C(c1ccco1)c1cn(CC(=O)N2CCCCC2)c2ccccc12	0.7	0.7	34	-1	-4	27
SMILES	CYP2C19 act	CYP2C9 act	CYP2C9 inh	Mac1 fbg enh	Mac1 fbg inh	CYP2C19 inh
COc1ccc(CN(C(=O)CSc2nnc(-c3ccccc3F)o2)c2ccc(F)cc2)cc1	0.4	0.2	76*	5	30	62*
Fc1ccccc1CSc1nncn1NC/C=C/c1ccccc1	0.5	0.8	18	nt	nt	53*
CCOC(=O)Cc1nnc(NC(=O)Nc2ccccc2)s1	1	0.8	15	0	-4	3
Clc1ccc(Sc2ccc(/C=N/n3cnnc3)o2)cc1	0.2	0.5	48	6	-12	77*
CCOC(=O)N1CCN(S(=O)(=O)c2cc(OCC)ccc2OCC)CC1	0.4	0.4	55*	-6	4	59*
CCOC(=O)C1=C(C)Nc2nnnn2C1c1c[nH]c2ccccc12 (stereo not drawn)	0.1	0.2	84*	0	-2	90*
Nc1nnc(SCc2cccc(C(F)(F)F)c2)s1	0	1.3	-26	-3	9	96*
COc1ccc(NC(=O)CSc2nnc(-c3ccccn3)n2Cc2ccco2)cc1OC	0.8	0.7	35	nt	nt	15
Oc1ccccc1C1=Nc2ccccc2N=C(c2cccs2)C1	0.8	0.6	38	nt	nt	23
O=C(c1ccc(S(=O)(=O)N2CCCCC2)cc1)c1nnc(-c2ccc(Cl)cc2)o1	1	0.9	6	6	9	2
CN(C(=O)COc1cc(=O)n(C)c2ccccc12)c1ccc(Cl)cc1	0.6	0.8	22	1	-10	39
CCOc1ccccc1NC(=O)CN(c1ccc(C)cc1)S(=O)(=O)c1c(C)n[nH]c1C	0.3	0.1	95*	2	-4	73*
O=C(Nc1nc(-c2ccccc2)cs1)C1CCCO1 (stereo not drawn)	0.4	0.5	54*	0	-38	62*
CCC(C)n1c(C)nc2c(c1=O)c1nc3ccccc3nc1n2-c1ccc2c(c1)OCCO2 (stereo not drawn)	1.1	1	-3	70	-20	-8
Cn1c(=O)cc(SCC(=O)N2CCN(Cc3ccc4c(c3)OCO4)CC2)c2ccccc21	0.8	0.5	52*	-5	19	24
CS(=O)(=O)N(Cc1ccc(C(=O)NCCSCc2ccco2)cc1)c1ccccc1	0.4	0.2	85*	0	-28	55*
O=C(CSc1ccc(Br)cc1)Nc1ccccc1Oc1ccccc1	nt	nt	nt	30	9	nt
O=C(O)CN1C(=O)SC(Nc2ccc(Cl)cc2)C1=O (stereo not drawn)	0.8	1	0	-4	-5	16
C=CCn1c(NC(=O)c2ccco2)c(S(=O)(=O)c2ccccc2)c2nc3ccccc3nc21	0.8	0.3	66*	-1	0	21
CCOC(=O)C1C(=O)C=C(c2ccc(NS(C)(=O)=O)cc2)CC1c1ccco1 (stereo not drawn)	0.8	0.2	75*	nt	nt	21
CC(C)(C)NC(=S)Nc1ccc(Nc2ccccc2)cc1	0.6	0.5	54*	nt	nt	38
COC(=O)CCS(=O)(=O)c1ccc(Cl)c(Cl)c1	0.5	1.2	-20	4	12	48
COC(=O)c1ccc(N2CCN(CC(=O)c3ccc(-c4ccccc4)cc3)CC2)c([N+](=O)[O-])c1	0.6	0.5	50*	nt	nt	39
Cc1ccccc1C(=O)c1c[nH]c(C(=O)NCCCn2ccnc2)c1	0.3	0.1	93*	-2	3	67*
C=CCn1c(N)c(-c2nc3ccccc3n2C)sc1=S	0.6	0.1	86*	-3	6	44

Source: PubChem BioAssay (Sanford-Burnham Center for Chemical Genomics)
